FBA Mtb inh: inhibits M. tuberculosis FBA enzyme | inhibition, % at 1 µM | AID 588726 | purified M. tuberculosis FBA, fluorescence read-out | P9WQA3 | 360,000 tested, 2.3% active; in the data active = inhibition above about 27%;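 note: 0% = vehicle and 100% = reference inhibitor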
RecA intein inh: Mtb RecA intein splicing inhibition. P9WHJ3. cell-free RecA intein splicing, fluorescence. inhibition, % (test concentration not listed). 290,000 tested, 0.75% active. AID 2221; in the data active = inhibition above about 30%;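 note: 0% = vehicle wells and 100% = reference inhibitor control wells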
Target sequence (P9WHJ3 whole entry, looked up): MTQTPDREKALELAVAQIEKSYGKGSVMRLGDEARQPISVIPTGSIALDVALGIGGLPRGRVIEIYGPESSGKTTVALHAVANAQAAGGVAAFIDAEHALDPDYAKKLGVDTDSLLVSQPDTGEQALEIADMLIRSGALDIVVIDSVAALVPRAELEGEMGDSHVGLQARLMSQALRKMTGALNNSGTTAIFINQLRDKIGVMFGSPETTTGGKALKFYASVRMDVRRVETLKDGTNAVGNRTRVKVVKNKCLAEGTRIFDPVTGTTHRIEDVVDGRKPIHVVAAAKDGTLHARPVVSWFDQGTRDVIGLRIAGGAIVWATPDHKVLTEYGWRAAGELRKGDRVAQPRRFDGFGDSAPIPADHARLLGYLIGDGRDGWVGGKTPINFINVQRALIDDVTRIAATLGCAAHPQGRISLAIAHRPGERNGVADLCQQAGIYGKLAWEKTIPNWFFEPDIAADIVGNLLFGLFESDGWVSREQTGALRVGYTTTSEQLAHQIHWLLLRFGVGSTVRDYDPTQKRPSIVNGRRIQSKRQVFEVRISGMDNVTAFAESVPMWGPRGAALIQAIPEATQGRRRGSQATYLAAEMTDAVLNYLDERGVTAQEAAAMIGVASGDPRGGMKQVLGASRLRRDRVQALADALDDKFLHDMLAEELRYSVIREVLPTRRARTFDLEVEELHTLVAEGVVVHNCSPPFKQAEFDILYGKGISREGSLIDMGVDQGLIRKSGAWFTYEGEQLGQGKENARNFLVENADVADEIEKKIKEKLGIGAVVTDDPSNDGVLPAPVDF
GDH-TPI counter: GDH-TPI coupled enzyme inhibition counter-screen; GDH-TPI coupled enzyme counterscreen, NADH absorbance; inhibition, % at 4.8 µM; 360,000 tested, 1.2% active; AID 588335;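 note: 0% = DMSO wells and 100% = wells lacking the enzyme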
SARS 3CLpro inh: SARS-CoV 3CLpro protease inhibition | P0C6X7 | recombinant SARS-CoV 3CLpro, quenched FRET peptide cleavage | inhibition, % at 6 µM | 290,000 tested, 0.14% active | AID 1706; in the data active = inhibition above about 12%
CCHFV vOTU inh: CCHFV vOTU protease inhibition | Pep-AMC fluorescence | inhibition, % at 11.5 µM | 370,000 tested, 0.55% active | AID 651958; note: 0% = vehicle wells with enzyme and 100% = no enzyme wells
DUSP3 inh: DUSP3 (human) phosphatase inhibition. recombinant VHR phosphatase, pNPP absorbance. inhibition, % at 13.3 µM. 290,000 tested, 0.52% active. P51452; in the data active = inhibition above about 50%
* hit, by the source's call. In the library only some 4.7% were active in any assay of this set; here they are far more common. Cut-off read from the data, not from the text of the source, unless noted: active = inhibition above about 30%; inactive = the rest.

How did Nc1nonc1-n1nnc(C(=O)N/N=C/c2ccc(F)cc2)c1-c1ccc2c(c1)OCO2 do in these assays?
FBA Mtb inh: -1; RecA intein inh: -1; GDH-TPI counter: 10; SARS 3CLpro inh: 0; CCHFV vOTU inh: -8; DUSP3 inh: -18

How did C/C=C(/CCC1NCCc2c1[nH]c1ccccc21)[Si](C)(C)C (stereo unspecified) do in these assays?
FBA Mtb inh: 3; GDH-TPI counter: -3; CCHFV vOTU inh: 7

Results for C#CCn1c(O)c(N=NC(=O)C(O)c2ccccc2)c2ccccc21 (stereo unspecified) ?
FBA Mtb inh: 0; RecA intein inh: 2; GDH-TPI counter: 31*; SARS 3CLpro inh: 5; CCHFV vOTU inh: 6; DUSP3 inh: -23

How did COCCNC(=S)N/N=C(\C)c1ccc(Cl)s1 do in these assays?
FBA Mtb inh: 1; RecA intein inh: 1; GDH-TPI counter: 45*; SARS 3CLpro inh: 0; CCHFV vOTU inh: 4; DUSP3 inh: 19

How did Cc1nn(-c2ccccc2)c2c1cc1c(=O)n(C)c(=O)nc-1n2-c1ccccc1F do in these assays?
FBA Mtb inh: 164*; RecA intein inh: -22; GDH-TPI counter: 1; SARS 3CLpro inh: -3; CCHFV vOTU inh: -150; DUSP3 inh: 13

How did Cc1[nH]n(-c2ccccc2)c(=O)c1N=Nc1c(Cl)cccc1Cl do in these assays?
FBA Mtb inh: 0; RecA intein inh: 7; GDH-TPI counter: 4; SARS 3CLpro inh: 2; DUSP3 inh: 59*

What do the screens show for `COCCNC(=O)C1(C)CCCN(Cc2csc(-c3ccc(Cl)cc3)n2)C1` (stereo unspecified)?
FBA Mtb inh: -3; GDH-TPI counter: 10

What do the screens show for `COc1ccc(-c2cc(-c3nnc(SCC(=O)Nc4ccc(OCc5ccccc5)cc4)n3N)[nH]n2)cc1`?
CCHFV vOTU inh: -1

Results for O=C(O)c1ccccc1-c1ccccc1C(=O)NCc1cccc(C(F)(F)F)c1 ?
FBA Mtb inh: 4; RecA intein inh: -2; GDH-TPI counter: 0; SARS 3CLpro inh: 1; CCHFV vOTU inh: -18; DUSP3 inh: 21

Results for COc1ccc(CNc2nc(-c3ccccc3)nc3ccccc23)cc1OC ?
FBA Mtb inh: -2; RecA intein inh: 5; GDH-TPI counter: 4; SARS 3CLpro inh: -7; CCHFV vOTU inh: 32*; DUSP3 inh: 24

What do the screens show for `CCOCCCNC(=O)c1ccc2c(c1)ncn2-c1cccc(C)c1`?
FBA Mtb inh: 1; RecA intein inh: 0; GDH-TPI counter: -4; SARS 3CLpro inh: 2; CCHFV vOTU inh: -5; DUSP3 inh: -10

What do the screens show for `COC(=O)C(NC(=O)c1ccccc1)=C1C=C(C)OC(C)=C1`?
FBA Mtb inh: -3; RecA intein inh: 0; GDH-TPI counter: 31*; SARS 3CLpro inh: -3; CCHFV vOTU inh: 17; DUSP3 inh: 18

How did Cc1ccc2cccc(OC(=O)c3cccnc3Oc3ccccc3)c2n1 do in these assays?
CCHFV vOTU inh: 11

How did CCn1c(=N)n(CC(=O)OC)c2ccccc21 do in these assays?
FBA Mtb inh: -3; RecA intein inh: 1; GDH-TPI counter: 4; SARS 3CLpro inh: 0; CCHFV vOTU inh: 5; DUSP3 inh: 56*

How did CCN(CC)c1ccc(-c2nn3c(-c4n[nH]c5c4CCC5)nnc3s2)cc1 do in these assays?
FBA Mtb inh: 40*; RecA intein inh: -22; GDH-TPI counter: 24; SARS 3CLpro inh: 2; CCHFV vOTU inh: 3; DUSP3 inh: 36

How did O=C(NCCCN1CCCCC1)C1CCC(CNS(=O)(=O)c2cccc3nsnc23)CC1 (stereo unspecified) do in these assays?
FBA Mtb inh: 1; RecA intein inh: 3; GDH-TPI counter: 16; SARS 3CLpro inh: -2; CCHFV vOTU inh: -2; DUSP3 inh: -9

Results for COC(=O)C1=CN(C)C=C(C(=O)OC)C1c1ccccc1Cl ?
FBA Mtb inh: 199*; RecA intein inh: -170; GDH-TPI counter: 19; SARS 3CLpro inh: 2; CCHFV vOTU inh: -208; DUSP3 inh: 4

Results for COC(=O)CC1N(S(=O)(=O)c2ccc(C)cc2)c2ccccc2C1(C(=O)OC)C(=O)OC (stereo unspecified) ?
CCHFV vOTU inh: 0

Results for Cc1nc2nc(Cc3ccccc3)nn2c(C)c1Cl ?
FBA Mtb inh: 1; RecA intein inh: -2; GDH-TPI counter: 9; SARS 3CLpro inh: 3; CCHFV vOTU inh: -4; DUSP3 inh: 18

What do the screens show for `Cc1ccc(C(=O)C2CCN(CC(=O)N3CCCC3)CC2)cc1`?
CCHFV vOTU inh: 4

Results for N=c1c(C(=O)NC2CCCC2)cc2c(=O)n3ccccc3nc2n1Cc1ccccc1 ?
FBA Mtb inh: 146*; RecA intein inh: -463; GDH-TPI counter: 0; SARS 3CLpro inh: -1; CCHFV vOTU inh: -125; DUSP3 inh: 5

Results for COc1ccc(-c2cn3cccnc3n2)cc1Br ?
FBA Mtb inh: active; RecA intein inh: -3; GDH-TPI counter: 13; SARS 3CLpro inh: 0; CCHFV vOTU inh: -267; DUSP3 inh: 2

What do the screens show for `COC1=C/C(=C/c2c(N)n3nc(CC(=O)N4CCCC4)sc3nc2=O)C=CC1=O`?
FBA Mtb inh: -3; RecA intein inh: -4; GDH-TPI counter: 26; SARS 3CLpro inh: -2; CCHFV vOTU inh: 22; DUSP3 inh: 9

Results for CC(OC(=O)c1ccc(C(C)(C)C)cc1)C(=O)NC1CCCCC1C (stereo unspecified) ?
FBA Mtb inh: 3; RecA intein inh: 3; GDH-TPI counter: 5; SARS 3CLpro inh: 7; CCHFV vOTU inh: 8; DUSP3 inh: 5

How did CCOC(=O)c1ccc(N2C(=O)CC(N3CCC(O)(c4ccc(Cl)cc4)CC3)C2=O)cc1 (stereo unspecified) do in these assays?
FBA Mtb inh: 2; RecA intein inh: 1; GDH-TPI counter: 39*; SARS 3CLpro inh: -6; CCHFV vOTU inh: 15; DUSP3 inh: 3

What do the screens show for `c1ccc2nc3c(nc2c1)OCC1CCCCN31` (stereo unspecified)?
FBA Mtb inh: 150*; RecA intein inh: -3; GDH-TPI counter: 18; SARS 3CLpro inh: 3; CCHFV vOTU inh: -161; DUSP3 inh: 24

How did C=CCn1c(O)c(N=NC(=O)C(O)c2ccccc2)c2ccccc21 (stereo unspecified) do in these assays?
FBA Mtb inh: 3; RecA intein inh: 2; GDH-TPI counter: 39*; SARS 3CLpro inh: 0; CCHFV vOTU inh: 13; DUSP3 inh: 31

How did CCNC(=O)Nc1ccc2c(c1)C(=O)N(C)[C@H]1CC[C@@H](CC(=O)NCCN3CCCC3)O[C@@H]1CO2 do in these assays?
CCHFV vOTU inh: -5

How did c1cnn(-c2cncc(-n3cccn3)n2)c1 do in these assays?
FBA Mtb inh: 16; RecA intein inh: -1; GDH-TPI counter: 32*; SARS 3CLpro inh: 0; CCHFV vOTU inh: -9; DUSP3 inh: -1

How did COC(=O)c1cccc(NS(=O)(=O)c2ccc(NC(C)=O)cc2)c1C do in these assays?
FBA Mtb inh: 1; RecA intein inh: -1; GDH-TPI counter: -8; SARS 3CLpro inh: -3; CCHFV vOTU inh: -8; DUSP3 inh: 7

How did COc1cccc(/C=C/c2nc(C#N)c(NCC(C)C)o2)c1 do in these assays?
FBA Mtb inh: active; RecA intein inh: -17; GDH-TPI counter: 27; SARS 3CLpro inh: 1; CCHFV vOTU inh: -344; DUSP3 inh: -8

How did CN1CCN(C(=O)c2ccc(-c3cnc4cccnn34)cc2)CC1 do in these assays?
FBA Mtb inh: active; GDH-TPI counter: 4; CCHFV vOTU inh: -136
